Laboratory results taken from a collection of fitness landscapes (doi:10.1016/j.celrep.2020.107928).
Over roughly 81,000 sequences, “one-hybrid fitness for binding parS DNA” has its median near -0.17; the highest 2% begin near 0.51. Only a selection was taken, and the highest values are over-represented in it overall.

B1: Caulobacter ParB omega fusion; a variant is named by its letters at X, in order, B8GW30 (parent)
chain: MESVVVGEPGMSEGRRGLGRGLSALLGEVDAAPAQAPGEQLGGSREAPIEILQRNPDQPRRTFREEDLEDLSNSIREKGVLQPILVRPSPDTAGEYQIVAGERAWRAAQRAGLKTVPIMVRELDDLAVLEIGIIENVQRADLNVLEEALSYKVLMEKFERTQENIAQTIGKSXSHVANXMRLLXLPDEVQSYLVSGELTAXHARAIAAAADPVALAKQIIEGGLSVRETEALARKAPNLSAGKSKGGRPPRVKDTDTQALESDLSSVLGLDVSIDHRGSTGTLTITYATLEQLDDLCNRLTRGI

Variants of: B1
Experiment: one-hybrid fitness for binding parS DNA (scaled: cognate 1, non-cognate 0); higher = stronger binding
Details: with parS DNA site
In short: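 Selection: bacterial one-hybrid in E. coli USO, HIS3 reporter with the site 19 bp from the promoter, 48 hours at 37°C on M9-minus-histidine plus 0.1 mM IPTG and 5 mM 3-AT. Libraries were Caulobacter ParB with four randomised specificity codons, sequenced on Illumina before and after selection. Fitness is the rescaled log change in variant-to-wild-type read ratio, anchored to the cognate and non-cognate sites.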

Variant | one-hybrid fitness for binding parS DNA
LDKA | ≤ 0.2
WVHI | ≤ 0.2
RLRA | 0.727
DLRA | ≤ 0.2
NLRA | ≤ 0.2
SEQC | ≤ 0.2
TFQR | ≤ 0.2
RICA | 0.525
RILA | 0.576
NICA | ≤ 0.2
NISA | ≤ 0.2
RIIA | 0.499
RIYA | 0.613
RIPA | 0.29
RISA | 0.608
HSNV | ≤ 0.2
QGKW | ≤ 0.2
YPTH | ≤ 0.2
PDPT | ≤ 0.2
YNHR | ≤ 0.2
PMSC | ≤ 0.2

Variant | one-hybrid fitness for binding parS DNA
NLLT | ≤ 0.2
NQHT | ≤ 0.2
WWRT | ≤ 0.2
PCFG | ≤ 0.2
YQHR | ≤ 0.2
RIRA | 0.672
RIEA | 0.451
RIQA | 0.576
RIGA | 0.661
RIHA | 0.574
NIRA | ≤ 0.2
TSST | ≤ 0.2
VTVI | ≤ 0.2
IMSG | ≤ 0.2
ENNW | ≤ 0.2
TFVM | ≤ 0.2
KSAC | ≤ 0.2
DWTC | ≤ 0.2
TPML | ≤ 0.2
CISV | ≤ 0.2
RIWA | 0.539

Variant | one-hybrid fitness for binding parS DNA
THES | ≤ 0.2
MCDC | ≤ 0.2
NYQC | ≤ 0.2
NSQY | ≤ 0.2
HMPR | ≤ 0.2
PPDT | ≤ 0.2
ARRF | ≤ 0.2
RQHF | 0.231
RQHK | ≤ 0.2
RQRG | 0.97
RQDH | ≤ 0.2
RQRH | 0.249
RQWM | 0.233
RQRP | ≤ 0.2
RQDG | 0.93
RQHG | 1.01
RQWG | 0.877
RQWK | ≤ 0.2
RQDD | ≤ 0.2
WATG | ≤ 0.2
TFEV | ≤ 0.2

Variant | one-hybrid fitness for binding parS DNA
KKQL | ≤ 0.2
VEMW | 0.21
SPRE | ≤ 0.2
VHIS | ≤ 0.2
HAND | ≤ 0.2
MQAL | ≤ 0.2
RQYD | ≤ 0.2
RQLG | 0.982
RQQH | ≤ 0.2
RQYG | 0.994
RQNG | 1.01
RQLH | ≤ 0.2
RQQN | 0.469
RQNM | 0.325
RQNF | 0.216
RQQG | 0.99
RQLD | ≤ 0.2
RQYH | ≤ 0.2
YEKG | ≤ 0.2
MTTE | ≤ 0.2
PMRC | ≤ 0.2
